Reference: PubChem BioAssay AID1159580 (chemical genetic matrix, 2015)
Where “and” joins values, the source holds several entries; their conditions need not be identical. Equal entries are not always repeated. Screen size: about 5,500 compounds; about 2,000 (36%) were called active. Another 18% or so got no clear call; they are omitted. Cut-off read from the data, not from the text of the source: active = normalized growth mostly below about 0.91 (no sharp cut-off); inconclusive = no clear call, values can overlap the other calls; inactive = mostly above about 0.92. Some of the results follow.

Experiment: chemical genetic growth profiling, strain panel (AID 1159580);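 note: tested at 20 µM; growth read once vehicle control cultures reached saturation at 30 °C; 1 = growth at the plate median or of vehicle wells; lower values mean less growth of the strain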
Settings: S. cerevisiae deletion strains, growth OD

Measured: normalized growth

Cc1ccc(/C(=C\CN2CCCC2)c2ccccn2)cc1
inactive: locus YAL013W, strain DEP1, stronger effect = lower value 1.01 | locus YAL021C, strain ccr4, stronger effect = lower value 0.99 | locus YAL026C, strain drs2, stronger effect = lower value 0.992 | locus YAL030W, strain snc1, stronger effect = lower value 1.03 | locus YAL040C, strain CLN3, stronger effect = lower value 1.02 | locus YBL061C, strain skt5, stronger effect = lower value 1.02 | locus YBR009C, strain hhf1, stronger effect = lower value 0.971 | locus YBR021W, strain FUR4, stronger effect = lower value 1 | locus YBR023C, strain chs3, stronger effect = lower value 1.01 | locus YBR171W, strain sec66, stronger effect = lower value 1.02 | locus YBR229C, strain ROT2, stronger effect = lower value 1.01 | locus YBR231C, strain swc5, stronger effect = lower value 1.04 | locus YBR279W, strain paf1, stronger effect = lower value 0.991 | locus YCL011C, strain gbp2, stronger effect = lower value 0.99 | locus YCL016C, strain dcc1, stronger effect = lower value 0.975 | locus YCL029C, strain bik1, stronger effect = lower value 1 | locus YCL061C, strain MRC1 (second series), stronger effect = lower value 0.99 | locus YCL061C, strain MRC1, stronger effect = lower value 1.02 | locus YCL069W, strain vba3, stronger effect = lower value 1.01 | locus YCR088W, strain abp1, stronger effect = lower value 1.02 | locus YDL005C, strain med2, stronger effect = lower value 1.01 | locus YDL035C, strain GPR1, stronger effect = lower value 1.02 | locus YDL040C, strain nat1, stronger effect = lower value 1.01 | locus YDL074C, strain BRE1, stronger effect = lower value 1.01 | locus YDL101C, strain DUN1, stronger effect = lower value 1.01 | locus YDL134C, strain PPH21, stronger effect = lower value 1.01 | locus YDL185W, strain tfp1, stronger effect = lower value 1.01 | locus YDL192W, strain arf1, stronger effect = lower value 1 | locus YDR001C, strain nth1, stronger effect = lower value 1 | locus YDR069C, strain doa4, stronger effect = lower value 1.02 | locus YDR101C, strain arx1, stronger effect = lower value 0.997 | locus YDR137W, strain rgp1, stronger effect = lower value 0.993 | locus YDR150W, strain NUM1, stronger effect = lower value 1.02 | locus YDR159W, strain sac3, stronger effect = lower value 0.933 | locus YDR162C, strain NBP2, stronger effect = lower value 1.01 | locus YDR195W, strain ref2 0.993 | locus YDR297W, strain sur2, stronger effect = lower value 1.02 | locus YDR318W, strain mcm21, stronger effect = lower value 0.995 | locus YDR334W, strain swr1, stronger effect = lower value 0.991 | locus YDR335W, strain msn5, stronger effect = lower value 1.01 | locus YDR363W, strain ESC2, stronger effect = lower value 0.965 | locus YDR388W, stronger effect = lower value 0.998 | locus YDR392W, strain spt3, stronger effect = lower value 0.927 | locus YDR502C, strain sam2, stronger effect = lower value 0.995 | locus YEL003W, strain gim4, stronger effect = lower value 1.04 | locus YEL037C, strain rad23, stronger effect = lower value 1.01 | locus YEL061C, strain CIN8 (second series), stronger effect = lower value 1.01 | locus YEL061C, strain CIN8, stronger effect = lower value 1.01 | locus YER002W, strain NOP16, stronger effect = lower value 1 | locus YER015W, strain faa2, stronger effect = lower value 1.01 | locus YER016W, strain bim1, stronger effect = lower value 0.995 | locus YER110C, stronger effect = lower value 0.995 | locus YER111C, strain swi4, stronger effect = lower value 1 | locus YER155C, strain BEM2 (second series), stronger effect = lower value 1.05 | locus YER155C, strain BEM2, stronger effect = lower value 1 | locus YER167W, strain BCK2, stronger effect = lower value 1.01 | locus YFR010W, strain ubp6, stronger effect = lower value 1.01 | locus YGL078C, strain dbp3, stronger effect = lower value 0.993 | locus YGL086W, strain mad1, stronger effect = lower value 0.996 | locus YGL167C, strain pmr1, stronger effect = lower value 1.01 | locus YGL173C, strain kem1, stronger effect = lower value 1.04 | locus YGL227W, strain vid30, stronger effect = lower value 1.01 | locus YGL240W, strain doc1, stronger effect = lower value 1.03 | locus YGL248W, strain PDE1, stronger effect = lower value 1 | locus YGL253W, strain hxk2, stronger effect = lower value 0.98 | locus YGR078C, strain PAC10, stronger effect = lower value 1.01 and 0.984 | locus YGR135W, strain pre9, stronger effect = lower value 0.997 | locus YGR229C, strain SMI1, stronger effect = lower value 1.01 and 0.973 | locus YGR252W, strain gcn5, stronger effect = lower value 0.98 | locus YHR013C, strain ard1, stronger effect = lower value 0.999 | locus YHR027C, strain rpn1, stronger effect = lower value 1.01 | locus YHR030C, strain SLT2, stronger effect = lower value 1.02 and 0.995 | locus YHR079C, strain IRE1 (second series), stronger effect = lower value 0.998 | locus YHR079C, strain IRE1, stronger effect = lower value 1.02 | locus YHR094C, strain hxt1, stronger effect = lower value 0.999 | locus YHR129C, strain ARP1, stronger effect = lower value 1.01 | locus YHR142W, strain chs7, stronger effect = lower value 1.01 | locus YHR200W, strain rpn10, stronger effect = lower value 1 | locus YIL066C, strain RNR3, stronger effect = lower value 1.02 | locus YIL073C, strain SPO22, stronger effect = lower value 1.01 | locus YIL125W, strain kgd1, stronger effect = lower value 1 | locus YIR030C, strain dcg1, stronger effect = lower value 0.995 | locus YJL092W, strain hpr5, stronger effect = lower value 1.02 | locus YJL095W, strain BCK1 (second series), stronger effect = lower value 1.03 | locus YJL095W, strain BCK1, stronger effect = lower value 0.997 and 1.01 | locus YJL115W, strain asf1, stronger effect = lower value 1 | locus YJL129C, strain trk1, stronger effect = lower value 1.03 | locus YJL134W, strain LCB3, stronger effect = lower value 1.01 | locus YJL154C, strain vps35, stronger effect = lower value 1.01 | locus YJL164C, strain tpk1, stronger effect = lower value 0.979 | locus YJL166W, strain qcr8, stronger effect = lower value 1.04 | locus YJL168C, strain set2, stronger effect = lower value 1 | locus YJL187C, strain SWE1 (second series), stronger effect = lower value 1.02 | locus YJL187C, strain SWE1, stronger effect = lower value 1.02 | locus YJR043C, strain POL32, stronger effect = lower value 0.991 | locus YJR066W, strain TOR1, stronger effect = lower value 0.955
